The source of these data is PubChem BioAssay.

In assay [1] the test system is Human papillomavirus type 1a protein E7 (residues 44-93). Briefly: small molecules binding HPV E7 44-93 – biochemical, small-molecule microarray, residues 44-93, 635 nm fluorescence, primary screen (AID 1108).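 Note: E7 fragment applied at 1 µg/mL in TBST for 1 h at 4 C; score combines spot fluorescence with its signal to noise ratio.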 The conditions noted are these: fluorescence 635 nm, higher = more signal.
Assay [2] is described as follows: hepatitis C replication reporter changes, two-sided – Huh7 cells, luciferase reporter, HCV replication inhibitor project, primary screen (AID 1109).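 Note: huh7 hepatoma cells harbouring a luciferase neomycin HCV replicon reporter; luciferase luminescence as measure of HCV replicon replication; test concentration not given here.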 The following applies: Huh7 HCV replicon luciferase reporter, 48 h; higher = more signal.
Assay [3] has as its target Left-right determination factor 2 (Homo sapiens) (UniProt O00292). The experiment in a line: small molecules binding LEFTY2 protein – biochemical, small-molecule microarray, 635 nm fluorescence scan, primary screen (AID 1110). The following applies: higher = more signal.
For assay [4], the target named is Calmodulin-1 (Homo sapiens) (UniProt P0DP23). Briefly: small molecules binding calmodulin-1 with EGTA – biochemical, small-molecule microarray, Cy5-labelled CALM1, profiling panel (AID 1111).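 Note: labelled calmodulin applied in Tris saline Tween buffer holding calcium plus EGTA and DTT.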 The following applies: Cy5-CALM1 binding fluorescence, higher = more signal.
Assay [5] shares this target. The experiment in a line: small molecules binding Ca-loaded calmodulin-1 – biochemical, small-molecule microarray, Cy5-labelled CALM1, plus calcium, artefact control for SMM control-protein annotation, profiling panel (AID 1112).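 Note: score merges spot fluorescence with signal to noise from triplicate slides.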 The following applies: Cy5-CALM1 binding fluorescence, higher = more signal.
Assay [6] in a line: probe aWnt5a binding to arrayed compounds – biochemical, biotinylated probe, 635/667 nm fluorescence, primary screen (AID 1113).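 Note: score merges 667 nm fluorescence intensity with signal-to-noise per printed feature.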 The conditions noted are these: small-molecule microarray, higher = more signal.
The nature of assay [7]: probe aShh binding to arrayed compounds – biochemical, biotinylated probe, 635/667 nm fluorescence, primary screen (AID 1114).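 Note: probe is biotin-labelled aShh protein from a stem cell growth factor screen; measures binding of labelled protein to compounds printed on the slide; score merges feature fluorescence at 667 nm with signal-to-noise.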 The conditions noted are these: small-molecule microarray, higher = more signal.
A short description of assay [8]: probe aNog binding to arrayed compounds – biochemical, biotinylated probe, 635/667 nm fluorescence, primary screen (AID 1115).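 Note: probe is biotinylated aNog protein used at 0.15 µg/mL for 1 h at 4 C; z-score combines 667 nm fluorescence of each spot with its signal to noise.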 The following applies: small-molecule microarray, higher = more signal.
Assay [9] has as its target Torsin-1A-interacting protein 1 (Homo sapiens) (UniProt Q5JTV8). Briefly: compound microarray binding of lysate hLAP1 – cell lysate, small-molecule microarray, COS7 lysate, 635/667 nm fluorescence, primary screen (AID 1116). The following applies: 635 nm fluorescence, higher = more signal.
Assay [10] deals with Alpha-bungarotoxin (Bungarus multicinctus) (UniProt P60615). The experiment in a line: compounds binding labelled alpha-BTX control protein – biochemical, small-molecule microarray, Alexa647 label, 635/667 nm fluorescence, artefact control for SMM control protein annotation, profiling panel (AID 1117). The conditions noted are these: alpha-BTX-A647 binding fluorescence, higher = more signal.
Chain of Alpha-bungarotoxin (Bungarus multicinctus) (P60615 whole entry, looked up): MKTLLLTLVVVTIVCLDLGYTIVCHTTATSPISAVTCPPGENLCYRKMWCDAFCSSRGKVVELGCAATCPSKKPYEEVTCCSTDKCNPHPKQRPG

Assay [11] has as its target Albumin (Bos taurus) (UniProt P02769). The experiment in a line: compounds binding labelled BSA control protein – biochemical, small-molecule microarray, Alexa647 label, 635/667 nm fluorescence, artefact control for SMM control protein annotation, profiling panel (AID 1118).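 Note: score merges 667 nm emission intensity and signal-to-noise per printed compound spot.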 The conditions noted are these: BSA-A647 binding, fluorescence 635 nm, higher = more signal.
A short description of assay [12]: probe aXIP binding to arrayed compounds – biochemical, NeuroSMM set, 635/667 nm fluorescence, primary screen (AID 1119).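 Note: probe is the protein aXip251-270 applied at 1 µg/mL to compound-printed slides; binding of probe to printed compounds measured as 667 nm fluorescence plus signal to noise.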 The following applies: small-molecule microarray, higher = more signal, called active from +8 up or from −8 down.
Assay [13] in a line: probe aNOTCH3 binding on compound microarray – biochemical, small-molecule microarray, 635/667 nm fluorescence, primary screen (AID 1120).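 Note: probe is a biotin-tagged antibody raised against NOTCH3 rather than NOTCH3 protein; score merges spot fluorescence near 667 nm with spot signal to noise.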 The following applies: higher = more signal.
Assay [14] can be described thus: probe aNOTCH2 binding on compound microarray – biochemical, small-molecule microarray, 635/667 nm fluorescence, primary screen (AID 1121).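 Note: score merges feature fluorescence read at 667 nm with its signal to noise.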 The following applies: higher = more signal.
Assay [15] concerns the target Carbonic anhydrase 2 (Homo sapiens) (UniProt P00918). The experiment in a line: compounds binding carbonic anhydrase 2 – biochemical, small-molecule microarray, Alexa647-labelled CAII, profiling panel (AID 1122). The conditions noted are these: CAII-A647 binding fluorescence, higher = more signal.
A short description of assay [16]: COS7 lysate on small-molecule microarray, probe aHis, 635 nm (AID 1123).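 Note: z-score combines 667nm fluorescence intensity with signal-to-noise per printed compound spot.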 The conditions noted are these: COS7 cell lysate, fluorescence, higher = more signal.
The nature of assay [17]: probe aLAP1 signal on lysate-treated microarray – cell lysate, small-molecule microarray, COS7 lysate, primary screen (AID 1124).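 Note: lysate comes from COS7 cells expressing LAP1 and is applied at 0.3 µg/mL; score merges spot fluorescence near 667 nm with signal-to-noise over triplicate slides.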 The conditions noted are these: probe aLAP1, fluorescence, higher = more signal.
Assay [18] has as its system Sam68 (KHDRBS1). The experiment in a line: compounds binding KHDRBS1 protein – biochemical, small-molecule microarray, 635 nm fluorescence, primary screen (AID 1125).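 Note: score merges 667 nm channel intensity with signal to noise over triplicate slides.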 The conditions noted are these: higher = more signal.
For assay [19], the system named is Chordin-like protein 2 (CHRDL2). Briefly: compounds binding chordin-like 2 – biochemical, small-molecule microarray, 635 nm fluorescence, primary screen (AID 1126).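 Note: printed compound slides probed with Chrdl2 protein at 4 µg/mL for 1 h at 4 C; score merges 667 nm emission intensity with signal to noise over three replicate slides.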 The conditions noted are these: fluorescence 635 nm, higher = more signal.
For assay [20], the target named is Concanavalin-A (Canavalia ensiformis) (UniProt P02866). The experiment in a line: compounds binding concanavalin A lectin – biochemical, small-molecule microarray, Alexa647 label, 635 nm, artefact control for SMM control protein annotation, primary screen (AID 1127).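 Note: z combines 667 nm emission intensity with signal-to-noise across three replicate slides.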 The following applies: ConA-A647 binding fluorescence, higher = more signal.
Chain of Concanavalin-A (Canavalia ensiformis) (P02866 whole entry, looked up): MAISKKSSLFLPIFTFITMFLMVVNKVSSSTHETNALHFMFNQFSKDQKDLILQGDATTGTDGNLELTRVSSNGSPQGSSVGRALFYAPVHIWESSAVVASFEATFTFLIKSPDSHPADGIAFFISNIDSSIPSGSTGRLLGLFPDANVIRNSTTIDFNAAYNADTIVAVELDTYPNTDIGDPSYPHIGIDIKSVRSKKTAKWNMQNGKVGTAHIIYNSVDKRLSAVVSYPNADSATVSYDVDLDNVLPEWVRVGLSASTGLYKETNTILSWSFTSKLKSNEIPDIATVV

Calls of active or inactive are those of the source.

Chain of Albumin (Bos taurus) (P02769 whole entry, looked up): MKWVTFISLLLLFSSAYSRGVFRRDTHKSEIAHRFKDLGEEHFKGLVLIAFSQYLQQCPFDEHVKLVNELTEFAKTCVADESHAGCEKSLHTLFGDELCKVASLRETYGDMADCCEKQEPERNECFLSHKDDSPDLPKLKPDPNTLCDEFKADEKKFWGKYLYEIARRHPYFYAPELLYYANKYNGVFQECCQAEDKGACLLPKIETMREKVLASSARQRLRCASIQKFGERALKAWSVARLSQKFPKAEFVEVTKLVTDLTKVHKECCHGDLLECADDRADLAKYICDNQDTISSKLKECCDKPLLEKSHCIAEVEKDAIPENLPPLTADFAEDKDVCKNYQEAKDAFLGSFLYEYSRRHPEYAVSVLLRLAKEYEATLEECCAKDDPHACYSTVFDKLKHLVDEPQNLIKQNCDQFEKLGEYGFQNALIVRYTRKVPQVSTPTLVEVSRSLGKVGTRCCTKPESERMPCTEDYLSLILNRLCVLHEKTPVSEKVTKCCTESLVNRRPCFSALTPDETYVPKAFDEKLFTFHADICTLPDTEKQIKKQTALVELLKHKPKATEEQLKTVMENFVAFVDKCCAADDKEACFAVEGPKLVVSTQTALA
Chain of Left-right determination factor 2 (Homo sapiens) (O00292 whole entry, looked up): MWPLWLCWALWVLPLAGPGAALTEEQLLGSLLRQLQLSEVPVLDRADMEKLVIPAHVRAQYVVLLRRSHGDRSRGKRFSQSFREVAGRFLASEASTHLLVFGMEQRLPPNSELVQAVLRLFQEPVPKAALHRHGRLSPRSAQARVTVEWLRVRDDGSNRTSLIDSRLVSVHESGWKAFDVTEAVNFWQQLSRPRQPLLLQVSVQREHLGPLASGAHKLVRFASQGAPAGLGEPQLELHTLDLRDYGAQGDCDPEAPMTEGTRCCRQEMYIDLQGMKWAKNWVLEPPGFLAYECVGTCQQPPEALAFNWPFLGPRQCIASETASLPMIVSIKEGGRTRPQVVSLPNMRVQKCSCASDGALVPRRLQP
Chain of Torsin-1A-interacting protein 1 (Homo sapiens) (Q5JTV8 whole entry, looked up): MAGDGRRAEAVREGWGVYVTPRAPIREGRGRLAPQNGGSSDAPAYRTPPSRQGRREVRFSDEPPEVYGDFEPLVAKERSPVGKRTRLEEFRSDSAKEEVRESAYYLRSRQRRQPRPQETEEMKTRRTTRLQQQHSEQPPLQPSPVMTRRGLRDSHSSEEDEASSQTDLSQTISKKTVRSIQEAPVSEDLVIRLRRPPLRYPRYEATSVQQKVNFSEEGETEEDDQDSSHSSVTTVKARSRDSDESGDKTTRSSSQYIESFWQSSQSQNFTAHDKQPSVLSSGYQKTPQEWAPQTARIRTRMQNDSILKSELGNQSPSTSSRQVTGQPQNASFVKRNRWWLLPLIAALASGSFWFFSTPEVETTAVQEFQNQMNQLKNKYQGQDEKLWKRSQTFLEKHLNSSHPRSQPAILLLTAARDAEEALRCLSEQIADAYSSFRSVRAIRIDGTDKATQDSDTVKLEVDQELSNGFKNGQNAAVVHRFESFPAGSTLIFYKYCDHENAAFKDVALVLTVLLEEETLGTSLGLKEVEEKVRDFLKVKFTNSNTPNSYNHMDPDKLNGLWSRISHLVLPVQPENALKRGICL

With `C=CC[C@]1(C(=O)OC)N=C(c2ccc(OCCCO)cc2)O[C@H]1c1ccccc1N=[N+]=[N-]`, the composite z-score was 1.06 in assay [1]; 0.786 in assay [3]; 0.592 in assay [4]; -0.357 in assay [5]; 0.194 in assay [6]; 0.598 in [7]. Moreover, the composite z-score in assay [8] was 1.7; in [9] it was 0.387; in [10] it was 0.935; in [11], -0.899; in assay [13] it was 0.734; in assay [14], 0.26. The composite z-score turned out to be 0.429 in assay [15]; 2.87 in [16]; 0.198 in [17]; 1.3 in assay [18]; 1.14 in [19]; 1.09 in assay [20]. Also, the z-score in assay [2] is 0.452. The composite Z-score in [12] was 0.0557 (inactive).

Consider `COC(=O)[C@@H]1N=C(c2ccc(OCCCO)cc2)O[C@@H]1c1ccccc1CN=[N+]=[N-]`, for which the composite z-score was 1.41 in assay [1]; -0.769 in assay [3]; 0.393 in assay [4]; -0.292 in [5]; 0.0224 in assay [6]; 0.131 in [7]. Moreover, the composite z-score in assay [8] was 1.29; in assay [9] it was 0.609; in assay [10] it was 0.893; in assay [11] it was 0.273; in assay [13], 0.181; in [14], -0.0162. The composite z-score in [15] was 0.552; in [16], 1.18; in assay [17], -0.0169; in assay [18], 0.513; in assay [19], -0.689; in assay [20] it was 0.116. The molecule also showed a z-score in assay [2] of -2.67. In addition, the composite Z-score in assay [12] is 0.443 (inactive).

Consider `CC(C)C[C@@H]1NC(=O)[C@@]23C(=O)N[C@@H](Cc4ccccc4)C2[C@H](C)[C@@]2(C)O[C@H]2C3/C=C/C/C=C\CNC(=O)[C@@H](CC(C)C)NC1=O` (stereo not given in full), for which the composite z-score in assay [1] is 0.741; in assay [3], 0.567; in assay [4], -0.475; in assay [5], -0.674; in assay [6] it was -0.101; in assay [7], -0.238. Besides, the composite z-score in assay [8] is -0.35; in [9], 0.403; in assay [10] it was 0.322; in assay [11] it was 0.757; in assay [13], -0.0311; in assay [14], -0.167. For the same molecule, the composite z-score in [15] is 0.599; in assay [16] it was 0.925; in [17], 0.285; in [18], 1.3; in [19], 0.732; in [20], -1.14. The molecule further displayed a z-score in assay [2] of 0.052. The composite Z-score in assay [12] is 0.183 (inactive).

In the case of `COCCOC(=O)N1C(=O)[C@@]2(c3cc(C#CC4(O)CCCCCC4)ccc31)[C@H](c1ccc(OCCO)cc1)N1[C@H](c3ccccc3)[C@H](c3ccccc3)OC(=O)[C@H]1[C@@H]2C(=O)N1CCCCCCC1`, the composite z-score in assay [1] worked out at 1.41; in [3], 0.725; in assay [4], 2.18; in assay [5] it was 1.45; in assay [6], 0.716; in assay [7], 1.01. Further, the composite z-score stood at 2.62 in assay [8]; 2.51 in assay [9]; 1.89 in assay [10]; 0.571 in assay [11]; 1.14 in assay [13]; 0.0899 in assay [14]. Also, the composite z-score in [15] was 0.357; in assay [16] it was 2.47; in [17], 1.02; in [18], 1.31; in [19], 0.744; in assay [20] it was 1.15. Further, in assay [2], the z-score was -1.94. In addition, in [12], the composite Z-score was 1.12 (inactive).

As for `COc1ccc([Si](C)(C)[C@@H]2[C@@H](CC(=O)N(CCO)Cc3ccccc3)O[C@]3(C(=O)N(Cc4ccc(N5CCC5=O)cc4)c4ccccc43)[C@H]2C)cc1`, the composite z-score was -0.382 in [1]; 1.14 in assay [3]; 0.086 in assay [4]; 0.734 in assay [5]; -0.176 in assay [6]; 0.0898 in assay [7]. The composite z-score in assay [8] was -0.194; in assay [9], 0.357; in assay [10], 0.295; in assay [11], 0.212; in assay [13], -0.178; in [14] it was -0.218. Further, the composite z-score in [15] was -0.23; in assay [16], 0.711; in [17], -0.161; in assay [18], 0.0201; in [19], 0.508; in assay [20] it was 0.783. In assay [2], the z-score is -4.13. In addition, in assay [12], the composite Z-score was -0.272 (inactive).
